The panel holds about 83,000 compounds, 20% with a hit somewhere; the sample as a whole holds those more often.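 Testing used 96-well plates and a 48-hour single-concentration exposure. Example: -40 means 40% of the starting cells died.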 A number with no mark means an inactive call. The source made the active and inactive calls. Rule for the calls: active = growth percent below 10; inactive = the rest.
These compounds were tested on MDA-MB-468 breast (assay: NCI-60 one-dose screen, 48 h (100 = growth as untreated, 0 = no growth, -100 = all killed)). Settings: 10 µM unless noted.

**Q.** For `O=C(CSc1nc2ccc([N+](=O)[O-])cc2[nH]1)Nc1cccc([N+](=O)[O-])c1`, which growth is on record?
**A.** Its growth is -1.47% (active).

**Q.** Which growth does the source give for `O=C1/C(=C/c2ccc(F)cc2)C=C(c2ccccc2)N1CCc1ccccc1` here?
**A.** The growth was 72.9%.

**Q.** How did the growth turn out when `Fc1cc2c(cc1Cl)N(c1ncnc3ccc(-c4ccc5n[nH]nc5c4)cc13)CC2` was run?
**A.** The growth was 40.2%.

**Q.** How did the growth turn out when `CCCCOc1ncnc2nc[nH]c12` was run?
**A.** The growth was 98.5%.

**Q.** For `COc1ccc(Nc2ncccc2C(=O)NCc2cn(Cc3cccc(Oc4ccccc4)c3)nn2)c(OC)c1`, which growth is on record?
**A.** Its growth is 14.8%.

**Q.** Which growth does the source give for `COc1cc2ncnc(Oc3cccc(NC(=O)Nc4cc(C(C)(C)C(F)(F)F)on4)c3)c2cc1OC` here?
**A.** Its growth is 12.4%.

**Q.** For `N#Cc1cnc2ccc(-c3cnc(N)nc3)cc2c1N1CCc2cc(F)c(Cl)cc21`, which growth is on record?
**A.** Its growth is -38.1% (active).

**Q.** For `CCOC(=O)n1cc(-c2nonc2-c2cn(C)c3ncccc23)c2ccccc21`, which growth is on record?
**A.** The growth was -8.56% (active).

**Q.** For `CCCCCCCCN(CCCCCCCC)CCCCCCCCCN1CCCc2cc(OC)ccc21`, which growth is on record?
**A.** The growth was 61.8%.

**Q.** `CO[C@H]1/C=C(/C)CCC[C@H](C)[C@H](O)[C@@H](C)C(=O)C(C)(C)[C@@H](O)CC(=O)O[C@@H]1/C(C)=C/c1csc(C)n1` was tested. Which growth did it give?
**A.** The growth was -23.3% (active).

**Q.** How did the growth turn out when `CNC(=O)c1cccc2cc(Oc3ccnc4cc(OCC5(N)CC5)c(OC)cc34)ccc12` was run?
**A.** Its growth is 74.6%.

**Q.** For `CCCCCCc1cc2cc(-c3csc(/C=C/c4ccccc4)n3)c(=O)oc2cc1O`, which growth is on record?
**A.** The growth was -21.1% (active).

**Q.** `CCO/C=N/NC(=O)c1ccncc1` was tested. Which growth did it give?
**A.** The growth was 107%.

**Q.** `O=C(CC1(O)C(=O)Nc2ccc(Br)cc21)c1ccc(Cl)cc1` (configuration not stated) was tested. Which growth did it give?
**A.** Its growth is 100%.

**Q.** Which growth does the source give for `CC(=C(c1ccc(OCCN2CCCCC2)cc1)c1ccc(OCCN2CCCCC2)cc1)c1ccc(Cl)cc1` here?
**A.** Its growth is -79.6% (active).

**Q.** For `COc1ccc(C2NC(=O)c3cc4c(cc3N2)OCO4)cc1` (configuration not stated), which growth is on record?
**A.** The growth was -1.6% (active).

**Q.** Which growth does the source give for `O=C(NNc1nc2cc(F)cc(F)c2n2cccc12)c1ccncn1` here?
**A.** The growth was -7.49% (active).

**Q.** With `COC(=O)c1c(-c2ccccc2)csc1NC(=O)c1c(-c2ccccc2)noc1C` as the compound, how does the growth read?
**A.** Its growth is 63.6%.

**Q.** With `Cc1c2cnccc2c(C)c2c1c1cc(C#N)ccc1n2C` as the compound, how does the growth read?
**A.** The growth was -46.9% (active).

**Q.** With `COc1ccc(/C=N/Nc2cc(=O)[nH]c3ccc(C)cc23)cc1` as the compound, how does the growth read?
**A.** Its growth is 101%.

**Q.** Which growth does the source give for `COc1cc(/C=C/C(=O)/C=C(/C=C/c2ccc(OC(C)=O)c(OC)c2)OB(F)F)ccc1OC(C)=O` here?
**A.** The growth was 48.8%.

**Q.** Which growth does the source give for `Cc1nn(-c2ccccc2)c2c1N=c1s/c(=C\c3cn(-c4ccccc4)nc3-c3ccc(Cl)cc3)c(=O)n1C(C)N2` (configuration not stated) here?
**A.** The growth was 86.6%.

**Q.** For `Cc1cc(C(c2ccccc2)c2ccccc2)ccc1NS(=O)(=O)c1ccccc1`, which growth is on record?
**A.** Its growth is 111%.

**Q.** `N#C/C(=C\c1ccc2c(c1)OCO2)c1ccccc1` was tested. Which growth did it give?
**A.** The growth was 24.8%.

**Q.** For `COC12C=C/C(=C(/C(=O)OCc3cncnc3)C(=O)CCCCCCCCC3(OC)C=C/C(=C(/C(=O)OCc4cncnc4)C(=O)CCCCCCCC1)O3)O2`, which growth is on record?
**A.** The growth was -39.8% (active).

**Q.** For `CCCc1cn(CC(=O)Nc2nc3ccccc3s2)nn1`, which growth is on record?
**A.** Its growth is 110%.

**Q.** For `O=C(Nc1ccccc1C(=O)NCC1CC1)c1cccs1`, which growth is on record?
**A.** Its growth is 102%.

**Q.** How did the growth turn out when `COc1cc(/C=C2\C(=O)N(c3c(Cl)cccc3Cl)c3ccccc32)cc(OC)c1OCCCCCCn1c2ccccc2c(=O)c2ccccc21` was run?
**A.** The growth was 108%.

**Q.** How did the growth turn out when `CCC1=C[C@@H]2CN(C1)Cc1c([nH]c3ccccc13)[C@@](C(=O)OC)(c1cc3c(cc1OC)N(C)[C@H]1[C@@](O)(C(=O)OC)[C@H](OC(C)=O)[C@]4(CC)[C@@H]5C[C@@H]5CN5CC[C@]31[C@@H]54)C2` was run?
**A.** The growth was -31.7% (active).

**Q.** Which growth does the source give for `O=C(CC12CC3CC(CC(C3)C1)C2)NCCOCCOCCOCCNC(=O)c1cc2c(o1)C(=O)c1ccccc1C2=O` here?
**A.** The growth was -34.8% (active).

**Q.** `COc1ccc(NNS(=O)(=O)O)cc1` was tested. Which growth did it give?
**A.** The growth was 99.3%.

**Q.** For `Nc1nc(N)c2cc(Sc3ccc(Cl)cc3)ccc2n1`, which growth is on record?
**A.** The growth was 18.7%.

**Q.** How did the growth turn out when `Cc1cccc(C)c1Nc1nnc(-c2ccc(F)cc2)o1` was run?
**A.** The growth was 102%.

**Q.** For `Fc1ccc(C2CC(c3cccc(Nc4ccncc4)c3)=NN2c2ccccc2)cc1` (configuration not stated), which growth is on record?
**A.** Its growth is -2.33% (active).

**Q.** With `CCN1C(=O)N(CC)C2C1NN=c1s/c(=C\c3ccc(Br)cc3)c(=O)n12` (configuration not stated) as the compound, how does the growth read?
**A.** Its growth is 7.21% (active).

**Q.** With `O=C1NC(=O)/C(=C/c2ccc(Cl)cc2Cl)N1` as the compound, how does the growth read?
**A.** Its growth is 130%.

**Q.** With `COc1ccc(OC2=C(C#N)C(=N)N3c4ccccc4Sc4ccccc4C3N2)cc1` (configuration not stated) as the compound, how does the growth read?
**A.** Its growth is 94.5%.

From PubChem BioAssay (NCI)
